# Dicer inh: blocks human Dicer maturation of pre-miR-21 | z-score at 25 µM | Q9UPY3 | hit rate 6% among 47,000 | AID 1347074 | cat-ELCCA pre-miR-21 Dicer processing, chemiluminescence; active compounds read high; in the data active = z-score above about 3, passing the limit was not always enough;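 note: plate controls were vehicle for no effect and no enzyme for full effect; higher signal means more uncleaved substrate so more Dicer inhibition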
# Target sequence (Q9UPY3 whole entry, looked up): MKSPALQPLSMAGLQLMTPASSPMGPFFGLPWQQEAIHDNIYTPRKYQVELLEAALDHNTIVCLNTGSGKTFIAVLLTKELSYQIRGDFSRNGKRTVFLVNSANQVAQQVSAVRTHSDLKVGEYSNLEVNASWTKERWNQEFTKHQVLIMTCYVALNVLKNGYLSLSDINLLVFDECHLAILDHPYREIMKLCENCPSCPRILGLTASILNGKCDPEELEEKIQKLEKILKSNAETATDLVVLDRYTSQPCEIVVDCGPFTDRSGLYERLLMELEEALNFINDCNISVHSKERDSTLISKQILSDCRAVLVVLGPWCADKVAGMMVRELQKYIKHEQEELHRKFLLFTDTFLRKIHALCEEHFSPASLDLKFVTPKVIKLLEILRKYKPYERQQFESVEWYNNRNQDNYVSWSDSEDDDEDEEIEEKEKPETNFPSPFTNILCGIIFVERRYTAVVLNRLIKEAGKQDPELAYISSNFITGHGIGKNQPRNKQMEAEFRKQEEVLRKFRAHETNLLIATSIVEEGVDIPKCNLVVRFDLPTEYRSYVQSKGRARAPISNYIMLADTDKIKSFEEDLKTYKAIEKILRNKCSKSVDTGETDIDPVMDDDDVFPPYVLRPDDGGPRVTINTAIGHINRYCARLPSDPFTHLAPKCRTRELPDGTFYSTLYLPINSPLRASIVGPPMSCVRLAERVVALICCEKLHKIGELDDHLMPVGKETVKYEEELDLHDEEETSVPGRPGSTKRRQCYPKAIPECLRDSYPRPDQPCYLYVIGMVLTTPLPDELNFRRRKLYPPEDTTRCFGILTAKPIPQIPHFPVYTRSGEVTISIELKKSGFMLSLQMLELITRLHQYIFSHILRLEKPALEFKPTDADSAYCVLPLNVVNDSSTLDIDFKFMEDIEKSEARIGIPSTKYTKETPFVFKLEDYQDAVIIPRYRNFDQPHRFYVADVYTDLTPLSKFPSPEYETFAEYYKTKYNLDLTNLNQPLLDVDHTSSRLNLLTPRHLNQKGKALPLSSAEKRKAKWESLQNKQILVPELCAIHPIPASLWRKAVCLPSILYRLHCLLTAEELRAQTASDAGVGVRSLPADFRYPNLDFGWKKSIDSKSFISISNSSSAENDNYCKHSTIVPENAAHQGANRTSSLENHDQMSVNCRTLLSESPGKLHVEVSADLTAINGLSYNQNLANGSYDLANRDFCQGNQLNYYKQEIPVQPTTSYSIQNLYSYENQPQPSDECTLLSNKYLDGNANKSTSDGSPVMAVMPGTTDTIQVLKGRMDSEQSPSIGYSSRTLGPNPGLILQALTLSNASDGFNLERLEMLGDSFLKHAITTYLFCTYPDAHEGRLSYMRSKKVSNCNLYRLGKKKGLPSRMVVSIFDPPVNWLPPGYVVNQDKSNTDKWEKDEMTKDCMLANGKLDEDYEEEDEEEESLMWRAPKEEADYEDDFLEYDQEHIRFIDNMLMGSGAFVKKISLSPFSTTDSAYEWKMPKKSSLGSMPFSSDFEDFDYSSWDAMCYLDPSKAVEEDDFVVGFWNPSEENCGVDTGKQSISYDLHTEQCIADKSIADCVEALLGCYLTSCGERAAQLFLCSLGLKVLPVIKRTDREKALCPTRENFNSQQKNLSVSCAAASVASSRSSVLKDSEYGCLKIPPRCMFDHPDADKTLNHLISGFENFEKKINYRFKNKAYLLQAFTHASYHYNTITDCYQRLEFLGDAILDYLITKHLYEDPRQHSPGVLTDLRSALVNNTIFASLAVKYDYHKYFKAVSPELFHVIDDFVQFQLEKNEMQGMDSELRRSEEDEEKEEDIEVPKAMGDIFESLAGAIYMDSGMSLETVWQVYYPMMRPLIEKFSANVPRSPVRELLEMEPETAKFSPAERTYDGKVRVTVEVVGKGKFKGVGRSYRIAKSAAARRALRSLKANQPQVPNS
# * marks the source's active call; other numbers are inactive results. This excerpt belongs to a sample that is enriched for hits.
SMILES,Dicer inh
CCCCCCCC/C=C\CCCCCCCC(=O)NCCc1ccc(O)c(O)c1,1.1
Cc1cccc(NC(c2cccnc2)c2ccc3cccnc3c2O)n1 (stereo unspecified),3.5*
COc1ccc(C2SCCN2S(=O)(=O)c2ccc(F)cc2)cc1 (stereo unspecified),1.1
O=S(=O)(CCN(Cc1cccs1)C(=S)Nc1cccc(F)c1)c1ccc(Cl)cc1,-1.9
CCOC(=O)c1c(C)n(CCO)c2ccc(O)cc12,1.9
Oc1ccc(Cl)c(C(c2c[nH]c3ccccc23)c2c[nH]c3ccccc23)c1,0.64
Cc1cc(Nc2ccccc2C)c2cccc(C)c2n1,-1.1
Cc1ccc(N=C(C#N)C2=C(O)c3ccccc3C2=O)cc1F,-0.88
COc1ccc(CCN2CN=C(Nc3nc4ccccc4s3)NC2)cc1OC,-0.13
C=CCOC(=O)c1sc(N2C(=O)c3oc4ccccc4c(=O)c3C2c2cccnc2)nc1C (stereo unspecified),-0.71
O=C(COc1ccccc1)NC1C(=O)N2C(C(=O)O)=C(Cl)CSC12 (stereo unspecified),-0.43
COc1ccc2[nH]cc(CCNC3CC(=O)N(c4ccc(Br)cc4)C3=O)c2c1 (stereo unspecified),3.5*
c1ccc(C2CN(Cc3ccco3)C(c3ccccc3)O2)cc1 (stereo unspecified),3.5*
CN(C)/C=N/c1nnc(SCc2ccc(Cl)cc2)s1,0.59
O=C(CSc1nncn1-c1ccc(C(F)(F)F)cc1)c1ccc(F)cc1,-0.69
Cc1ccc(N2C(=O)SC(Nc3ccc(C(=O)O)cc3)C2=O)cc1C (stereo unspecified),1.3
CC(NC(=O)c1nn2c(c1Cl)NC(c1ccccc1)CC2C(F)(F)F)c1ccccc1 (stereo unspecified),-0.69
CCc1ccccc1CSc1nc(C)cc(C)c1C#N,0.42
C/C(=N\Nc1ccc(F)cc1F)c1sc(CCn2cccc(C(F)(F)F)c2=O)nc1C,0.05
O=C1Nc2ccccc2C(=O)C1=Ic1ccccc1,1.9
O=S(=O)(Nc1cccc(C(F)(F)F)c1)c1c(F)c(Br)cc(F)c1Br,0.03
Cc1cc(N2C(=O)CC(C)CC2=O)no1,0.09
O=C(c1ccco1)c1cn(CC(=O)N2CCOCC2)c2ccccc12,1.2
Cc1ccc([N+](=O)[O-])cc1S(=O)(=O)Nc1ccc2c(c1)OCO2,-0.63
Cc1ccc(-c2nc(C)cc(=O)[nH]2)cc1,2.4
SMILES,Dicer inh
Cc1nn2c(N)cc(-c3ccccc3)nc2c1-c1ccccc1,3.8*
C=C1SC(Nc2c(C)cccc2Cl)=NC12CCCCC2,-0.79
Cn1ccnc1SCC(=O)Nc1nc(-c2ccc(Cl)cc2)cs1,0.23
CNC(=O)Sc1c(-c2ccc(Cl)cc2)nn(C(=O)NC)c1SC,-7.7
O=C1C2CC=CCC2C(=O)N1c1ccccc1O (stereo unspecified),-0.18
O=C(c1cnn2c1NC(c1ccccc1)CC2C(F)(F)F)N1CCCCC1 (stereo unspecified),0.97
Cc1ccc(N2C(=O)c3oc4ccccc4c(=O)c3C2c2ccc(Cl)cc2)nc1 (stereo unspecified),3.8*
Cc1cccc(C(c2c[nH]c3ccccc23)c2c[nH]c3ccccc23)c1O,1.2
CC(C)OC(=O)C1C(=O)CC(C)(O)C(C(=O)OC(C)C)C1/C=C/c1ccccc1 (stereo unspecified),0.74
Cc1csc(NN=C2CCCCC2)n1,-0.29
Cc1ccc(-c2nnc3c4ccccc4c(C)nn23)cc1S(=O)(=O)N1CCCCC1,1.4
CC1=C(C(=O)OC2CCCCC2)C(c2ccccc2OC(C)C)C2=C(CCCC2=O)N1 (stereo unspecified),0.07
O=C(Nc1ccc(F)c(Cl)c1)Oc1ccccc1,0.75
CCSCCOC(=O)C1=C(C)NC2=C(C(=O)CC(c3cccs3)C2)C1c1ccc(F)cc1 (stereo unspecified),0.18
Cc1cc(N/C=C2\C(=O)c3c(sc(C)c3C)N(C)S2(=O)=O)nc(C)n1,3.6*
COc1cc(C2C(C#N)=C(N)Oc3c2ccc2ccccc32)cc(Br)c1O (stereo unspecified),3.3*
O=C(c1cc(-c2ccccc2)nc2ccccc12)N1CCOCC1,1.5
O=C(NC(=S)NCCc1ccccn1)c1ccccc1,3.1*
Cc1csc(-c2cn(C(C)C)c(=O)n(Cc3ccccc3)c2=O)n1,-0.87
Cn1c(=O)c2c(nc(NCCCO)n2Cc2ccccc2F)n(C)c1=O,0.32
CSc1nc(C)nc(N/C=C(\C#N)S(=O)(=O)c2ccc(C)cc2)n1,-2.2
O=C(Cn1c(NCCO)nc2ccccc21)c1ccc(Cl)cc1,1.8
O=c1[nH]nc(Sc2ncc(Br)cc2[N+](=O)[O-])n1-c1ccccc1,-1.3
Cc1cc(C)c(NS(=O)(=O)c2cc([N+](=O)[O-])ccc2C)c(C)c1,0.22
O=C(C1Sc2nnc(-c3ccccc3)n2NC1c1ccccc1)N1CCCCC1 (stereo unspecified),-0.56
SMILES,Dicer inh
Cn1c(=O)[nH]c(=O)c2c1ncn2Cc1ccccc1F,0.54
CS/C(=N/S(=O)(=O)c1ccccc1)NNC(=O)c1ccc(Cl)cc1,1.4
Cc1c(NC(=O)CSc2nnc3c4ccccc4n(C)c3n2)c(=O)n(-c2ccccc2)n1C,3.2*
COc1ccc(CCNC(=S)NC(=O)c2ccccc2)cc1OC,0.83
Cc1cc(C)nc(Nc2n[nH]c(Cc3ccccc3)n2)n1,0.13
Cc1ccc(C(=O)CSc2nnc(C)n2-c2ccc(OCc3ccccc3)cc2)cc1,-0.35
O=c1[nH]c2ccc(S(=O)(=O)N3CCOCC3)cc2[nH]c1=O,0.54
CCOc1ccc2c(c1)C(C)=CC(C)(C)N2S(=O)(=O)c1ccc(Cl)cc1,0.79
FC(F)(F)c1cccc(-c2nnc(SCc3ccccc3)o2)n1,-0.83
Cc1cc(C)n2c(SC3CCCCC3NS(=O)(=O)c3ccc(Cl)cc3)nnc2n1 (stereo unspecified),3.6*
C=CCN1C(=O)C(O)(CC(=O)c2ccc(C)cc2C)c2ccccc21 (stereo unspecified),-1
O=C(O)CCSc1nnc(-c2ccc3ccccc3c2)o1,0.22
Cn1c(=O)c2c(nc(Cl)n2Cc2ccc(F)cc2)n(C)c1=O,3.1*
Cc1ccc(C2CC(C(F)(F)F)n3ncc(C(=O)NCc4cn(C)nc4C)c3N2)cc1 (stereo unspecified),-0.66
CC(C)(CCO)Nc1ccc(C(F)(F)F)cc1[N+](=O)[O-],2.7
COc1ccccc1N1CCN(S(=O)(=O)c2ccc(-c3ccno3)s2)CC1,2.2
COC(=O)c1c(-c2c(Cl)cccc2Cl)noc1C(=O)N/N=C/c1c(Cl)cccc1Cl,0.1
Cc1cc(Cl)ccc1NC(c1ccccn1)c1ccc2cccnc2c1O (stereo unspecified),9.1*
Fc1ccc(/C=N/Nc2nnc3c(n2)[nH]c2ccccc23)cc1,-0.21
CN(Cc1ccccc1)C(=O)Nc1ccccc1,3.7*
Cc1cc2nc(-c3ccc(N)cc3)oc2cc1C,0.76
COc1ccc(-c2cc(OC(=O)c3ccc(Cl)cc3)c3c(C)oc(C)c3c(=O)c2)cc1,1.7
Cn1nc(C(F)(F)F)c(-c2ccccc2)c1NC(=O)C1C2C=CC(C2)C1C(=O)O (stereo unspecified),0.56
Fc1ccc(-c2cn3c(n2)Cc2ccccc2C3)cc1,-1.8
Cc1ccc(S(=O)(=O)/C(=N/Nc2cc(C(F)(F)F)cc(C(F)(F)F)c2)[N+](=O)[O-])cc1,0.29
O=C(Nc1cccc(-c2nc3ncccc3o2)c1)c1ccc([N+](=O)[O-])o1,-0.2
Cc1ccc2oc(C(F)(F)F)cc(=O)c2c1,3.5*
O=C(Nc1ccc2c(c1)OCO2)Oc1ccccc1,-0.16
S=C(Nc1ccc2[nH]ccc2c1)Nc1ccccc1N1CCOCC1,4.6*
CC1CCCCN1C(=O)c1cc2n(n1)C(C(F)(F)F)CC(c1ccco1)N2 (stereo unspecified),-1.1

# Screening data as filed in PubChem BioAssay.
